Values joined by “and” are separate entries in the source; they are usually repeats but may differ in a detail not shown here. Equal values may be shown once. Compounds without any hit were thinned out: in the full panel of roughly 83,000, 20% have a hit.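 Compound tested at a single concentration for 48 hours in 96-well plates; a percent growth value below 10 was scored as active.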 More than one record can exist for a structure, and the calls need not agree. Active and inactive are the calls of the source.
tested on: PC-3 prostate; test: NCI-60 one-dose screen, 48 h (100 = growth as untreated, 0 = no growth, -100 = all killed); details: 10 µM unless noted
Method: Growth inhibition of the PC-3 human tumor cell line is measured as a screen for anti-cancer activity. Cells are grown in 96 well plates and exposed to the test compound for 48 hours. Compounds are tested at a single concentration, which is 10^-5 M for most compounds. The reported endpoint is percent growth (GI% or GIPRCNT), where numbers from 0 - 100% represent growth inhibition, and numbers from -100% - 0 represent cell death. For example, a value of 40 represents 60% growth inhibition. A value of 0 means no net growth occurred over the course of the experiment. A value of -40 indicates 40% of cells at the beginning of the experiment died by the end of the experiment. A value of -100 means all cells are dead at the end of the experiment.
NCI-60 Human Tumor Cell Lines Screen was performed using the standard one-dose NCI protocol, which is described in more detail at https://dtp.cancer.gov/discovery_development/nci-60/default.htm.
Compounds with GIPRCNT values below 10 were considered active. Activity score was based on GIPRCNT using the following formula: […]
Score is 0 for GIPRCNT values of 100 or above, 50 for GIPRCNT values of 0, and 100 for GIPRCNT values of -100.

| SMILES | growth |
| --- | --- |
| CCCCC(CCc1ccc([N+](=O)[O-])cc1)(C(C)=O)C(=O)OCC (stereo not given) | 81.2% (inactive) |
| CC(O)C(O)C(O)C(O)C(O)C(=O)NNc1ccccc1 (stereo not given) | 86.3% (inactive) |
| CCCOC(=O)c1nc(N(CC2CCCCC2)C(=O)NC)sc1/N=C/c1ccccc1 | 25.3% (inactive) |
| Nc1ccc(-c2ccc(N)c(S(=O)(=O)O)c2)cc1S(=O)(=O)O | 101% (inactive) |
| CCOc1cc(F)c([N+](=O)[O-])cc1[N+](=O)[O-] | 66.4% (inactive) |
| C(=N\Nc1ccc2ccccc2n1)/c1ccccn1 | 45.1% (inactive) |
| COC(=O)c1nc(=S)[nH]c(C(=O)OC)c1C(=O)c1ccc(Cl)c(Cl)c1 | 106% (inactive) |
| CN1CCC(c2ccccc2)(c2ccccc2)C(=O)C1 | 85.7% (inactive) |
| CCCCCCCCc1cc(Cl)c(O)c(Cl)c1 | 89.9% (inactive) |
| OC(c1cc(-c2ccc(C(F)(F)F)cc2)nc(C(F)(F)F)c1)C1CCCCN1 (stereo not given) | -29.2% (active) and -43.2% (active) and 17% (inactive) |
| CCCCCCCCCCCC[n+]1ccccc1 (tested in a mixture with another compound) | -61.8% (active) |
| O=C(/C=C/c1ccccc1)c1ccccc1O | 92.9% (inactive) |
| COc1cc(NCc2ccc3nc(N)nc(N)c3c2C)cc(OC)c1OC (tested in a mixture with another compound) | 23.4% (inactive) |
| CCOC(=O)C1=C(C(=O)c2ccccc2)C(c2cccc([N+](=O)[O-])c2)C(C(=O)c2ccccc2)=C(C(=O)OCC)N1 | 86% (inactive) |
| CC(=O)c1ccc2c(c1)CCc1ccccc1-2 | 100% (inactive) |
| O=C(c1ccccc1)c1cc2ccccc2oc1=O | 72.3% (inactive) |
| Cc1ccccc1NC(=O)Cc1csc2[n+]1C(=O)/C(=C/c1ccc([N+](=O)[O-])cc1)S2 | 85.9% (inactive) |
| CN(C)c1ccc(C(=C2C=CC(=[N+](C)C)C=C2)c2ccc(N(C)C)cc2)cc1 | -31.3% (active) |
| CN(C)c1ccc(C(C#N)(c2ccccc2)c2ccc(N(C)C)cc2)cc1 | 69.4% (inactive) |
| Clc1ccc(-n2ncc3c(NCCCN4CCOCC4)ncnc32)cc1 | 87.5% (inactive) |

| SMILES | growth |
| --- | --- |
| CN(C)c1ccc2cc3c(cc2c1)Oc1ccccc1N3.[Cl][Zn][Cl] | 81.1% (inactive) |
| O=C(OC12CC3CC(CC(C3)C1)C2)c1ccc(NCc2cc(O)ccc2O)cc1 | -16.5% (active) |
| CCCCCCCCCCCCNCCCc1ccccc1 | 78.9% (inactive) |
| O=[N+]([O-])c1ccc2c(c1)Cc1ccccc1-2 | 96.7% (inactive) |
| CCN(CC)CC(O)c1cc(-c2ccc(Cl)cc2)nc2cc(Cl)ccc12 (stereo not given) | 28.5% (inactive) |
| O=[N+]([O-])c1ccc(C2N(Cc3ccc(Cl)cc3)CCN2Cc2ccc(Cl)cc2)cc1 | 82.3% (inactive) |
| c1ccc(-c2cccc(-c3ccccn3)n2)nc1 | 31.2% (inactive) |
| CCSc1nc2ccccc2o1 | 92.3% (inactive) |
| O=C(NOC(=O)c1ccccc1)c1ccccc1 | 90.2% (inactive) |
| O=[N+]([O-])C=C(c1ccccc1)c1ccccc1 | 76.5% (inactive) |
| Cc1cc(C)c(C#N)c(Sc2nc(C)c([N+](=O)[O-])c(C)c2C#N)n1 | 77.1% (inactive) |
| Oc1ccc(Cl)cc1C(c1cc(Cl)ccc1O)C(Cl)(Cl)Cl | 6.26% (active) |
| O=[N+]([O-])c1ccc(Oc2ccccc2Cl)c([N+](=O)[O-])c1 | 97.1% (inactive) |
| O=C(/C(Cl)=N/O)c1ccc(-c2ccccc2)cc1 | 98.6% (inactive) |
| O=C(NNc1ccccc1)OCc1ccccc1 | 54.1% (inactive) |
| O=C1c2ccccc2Cc2cccc(Cl)c21 | 92.9% (inactive) |
| CCc1cnc2ccccc2c1/C=C/c1ccc(N(C)C)cc1 | 54.7% (inactive) |
| Cc1nnc(N/N=C/c2ccc([N+](=O)[O-])o2)[nH]c1=O | 3.62% (active) |
| O=S(=O)(O)c1cnccn1 | 82.6% (inactive) |
| NC(=S)Nc1ccc2c(c1)Cc1ccccc1-2 | 71% (inactive) |

Reference: PubChem BioAssay (NCI)
